Data as given in PubChem BioAssay AID1851 (National Center for Advancing Translational Sciences (NCATS), 2009).
Hit rate of the full screen: of about 16,000 compounds, about 5,800 (36%) were called active. Another 23% or so got no clear call; they are omitted. The list shows a part of the results. Values without a mark were called inactive. The call rests on the fitted dose curve; in most records, active means well fitted curve in the direction sought with a large enough effect; inconclusive means small, poorly fitted or top-dose-only effect, or effect the other way; inactive means no such curve, though single readings can be large or run the other way.

molecular target: Cytochrome P450 2C19 (Homo sapiens) (UniProt P33261); experiment: Cytochrome panel assay with activity outcomes; details: recombinant CYP, pro-luciferin dealkylation, luminescence, p450-cyp2c19; series mostly up to 57.1 µM; activity, negative = inhibition: at the top concentration
On the % scale 0 is the no-effect control and ±100 the full control effect.

Sequence of Cytochrome P450 2C19 (Homo sapiens) (P33261 whole entry, looked up): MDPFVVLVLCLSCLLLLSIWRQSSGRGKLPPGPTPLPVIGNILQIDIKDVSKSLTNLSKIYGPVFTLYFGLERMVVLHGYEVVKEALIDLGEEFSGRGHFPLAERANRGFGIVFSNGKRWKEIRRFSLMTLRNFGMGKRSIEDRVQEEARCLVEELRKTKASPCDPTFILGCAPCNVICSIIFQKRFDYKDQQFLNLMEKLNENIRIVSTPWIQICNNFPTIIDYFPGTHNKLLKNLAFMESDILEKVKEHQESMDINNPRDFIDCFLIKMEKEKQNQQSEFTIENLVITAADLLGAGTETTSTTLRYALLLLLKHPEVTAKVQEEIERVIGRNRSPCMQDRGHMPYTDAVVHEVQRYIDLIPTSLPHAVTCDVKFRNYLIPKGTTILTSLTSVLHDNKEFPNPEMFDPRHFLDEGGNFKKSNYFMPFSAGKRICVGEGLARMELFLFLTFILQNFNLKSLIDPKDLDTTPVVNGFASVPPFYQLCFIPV

Compound | activity, negative = inhibition | AC50
Cc1ccc(NCC(=O)N/N=C/c2ccc(OC(=O)c3ccco3)cc2)cc1 |  | 2.51 µM (active)
CNC(C)c1cc(OC)ccc1OC (stereo not drawn) | -11.9% | 
COc1ncc2nc(-c3cn(C)c4ccccc34)c(=O)n(CCC#N)c2n1 | 4.22% | 
CN(CCC#N)C(=O)c1ccc(CNS(=O)(=O)c2ccc(F)cc2)cc1 |  | 17.8 µM (active)
O=C(CCN1C(=O)C2C3C=CC(C3)C2C1=O)NCCN1CCCc2ccccc21 (stereo not drawn) |  | 28.2 µM (active)
CCn1c(CC(=O)Nc2ccc(C)cc2)nnc1SCC(=O)NCCc1ccccc1 |  | 22.4 µM (active)
Nc1ccccc1Oc1ncc(C(F)(F)F)cc1Cl |  | 7.94 µM (active)
N[C@@H](CSCc1ccccc1)C(=O)O | -4.77% [at 11.4 µM] | 
CCNC(=O)COC(=O)c1cc(=O)[nH]c2ccccc12 |  | inactive
NC(=S)N/N=C/c1ccccc1OCc1cccc(Cl)c1 |  | 2.24 µM (active)
CCOC(=O)c1nnn(-c2nc(OC)nc(N3CCCCC3)n2)c1-c1ccccc1 |  | 7.94 µM (active)
O=[N+]([O-])c1ccc2nc(-c3ccc(Cl)cc3)n(OCc3ccccc3)c2c1 | 20.2% | 
COc1cc(O)oc1C=Nc1ccc(C(F)(F)F)cc1 |  | 7.08 µM (active)
CCCC(C(=O)Nc1nccs1)c1ccccc1 (stereo not drawn) |  | 3.16 µM (active)
CCOc1ccc2nc3cc(N=Nc4ccc(N)nc4N)ccc3c(N)c2c1 | -6.5% [at 11.4 µM] | 
Cc1nc2nc(SCC(=O)NCc3ccco3)nn2c(C)c1Cc1c(F)cccc1Cl |  | 15.8 µM (active)
CCC1(C)Nc2ccccc2C(=O)N1O (stereo not drawn) | 12.7% | 
CCNc1ncc2nc(-c3ccc(Cl)cc3)c(=O)n(C[C@H]3CCCO3)c2n1 | 9.08% | 
Cn1cccc1C(=O)C(=O)Nc1cccc(Cl)c1Cl |  | 3.16 µM (active)
CN1CCN(C(c2ccccc2)c2ccccc2)CC1 | -8.64% [at 25.6 µM] | 
O=C(Nc1cccc2cccnc12)[C@@H]1[C@@H](C(=O)O)[C@H]2CC[C@@H]1O2 | 29.3% [at 11.4 µM] | 

Compound | activity, negative = inhibition | AC50
CC(C)=NO[C@@H](C)CN1CCCCc2nc(C)c(C)cc21 | -14.1% [at 11.4 µM] | 
CCN(CC)S(=O)(=O)c1ccc(C(=O)NC2=C(C(=O)OC)SCC2)cc1 |  | 8.91 µM (active)
Cc1ccc(/C(C#N)=C/c2cccc([N+](=O)[O-])c2)cc1 | 8.97% [at 11.4 µM] | 
COc1cc(CNCc2ccccn2)ccc1OCc1ccc(Cl)cc1Cl |  | 3.98 µM (active)
COc1ccc(NC(=O)Cn2cccc2)c(OC)c1 |  | 2.24 µM (active)
COc1cccc(C(=O)/C=C/c2ccc(SC)cc2)c1 |  | 0.631 µM (active)
CN1CCN(c2ncncc2-c2ccccc2C(F)(F)F)CC1 |  | 15.8 µM (active)
O=C(Cc1ccccc1)NC(NCCc1ccccc1)C(Cl)(Cl)Cl (stereo not drawn) |  | 0.794 µM (active)
O=S(=O)(/N=C(\Sc1ccccc1)c1ccccc1)c1ccc(Cl)cc1 |  | 15.8 µM (active)
CC(C)(C)N1C(=O)[C@@H]2[C@H]3C(=CC[C@H]2C1=O)C(=O)[C@H]1O[C@H]1[C@H]3O | 18.8% [at 11.4 µM] | 
COc1ccc(-c2nc3cnc(N(C)C)nc3n(Cc3cccs3)c2=O)cc1 | -8.82% | 
Cc1oc(-c2ccccc2F)nc1CSCC(=O)NCc1ccc2c(c1)OCO2 |  | 1.78 µM (active)
CCN1CCC[C@@H](OC(=O)C(c2ccccc2)c2ccccc2)C1 | -20.1% [at 25.6 µM] | 
CCCCN(C)Cc1c(C)[nH]c2ccc(Cl)cc2c1=O | -27.8% | 
COc1ccccc1NC(=O)CSc1nc2ccccc2cc1Cc1ccccc1 |  | 0.0398 µM (active)
O=C(NCCN1CCOCC1)c1nn2c(c1Cl)NC(c1ccccc1)CC2C(F)(F)F (stereo not drawn) | -27.1% | 
CCCCN(CCCC)CCCOC(=O)c1ccc(N)cc1 | -26.5% [at 25.6 µM] | 
O=C(Cc1ccc2c(c1)CCCC2)Nc1ccccc1Br |  | 3.55 µM (active)
O=C1CC2(CCCC2)CC(=O)N1CCCCNC[C@H]1COc2ccccc2O1 | -32.6% | 
COc1ccc(Nc2cc(C(=O)NCCCN3CCN(C)CC3)c3ccccc3n2)cc1 | 11.9% | 
Cc1cc2[nH]c(=O)c3ccccc3n2n1 | -22.9% | 

Compound | activity, negative = inhibition | AC50
Cc1ccc(C(=O)NC(=S)NCC2CCCO2)cc1 (stereo not drawn) |  | 6.31 µM (active)
NC1(C(=O)O)C[C@H](C(=O)O)[C@H](C(=O)O)C1 (stereo partly drawn) |  | 0.398 µM (active)
O=C(C[N+]1(c2ccccc2)CCOCC1)c1ccccc1 | -17.3% [at 11.4 µM] | 
COc1ccc2c(c1)C(=NN)c1cc(OC)ccc1-2 |  | 8.91 µM (active)
O=C(NNC(=O)C1CC(c2cccnc2)=NO1)Nc1cccc(F)c1 (stereo not drawn) | 34.3% | 
COC(=O)[C@@]1(Cc2ccccc2)[C@H]2c3cc(C(=O)N4CCCC4)n(Cc4nc5ccccc5[nH]4)c3C[C@H]2CN1C(=O)c1ccccc1 |  | 15.8 µM (active)
Cc1ccc(CNC(=O)Cn2cncn2)cc1 |  | 7.94 µM (active)
CC(C)C12CC[C@@]3(CC[C@H]4[C@@](C)(CCC[C@]4(C)C(=O)O)[C@@H]3C1)[C@@H](CN)C2 | 8.51% [at 11.4 µM] | 
O=C(O)[C@H]1[C@H](C(=O)O)[C@H](C(=O)O)C[C@@H]1C(=O)O | 24.8% [at 11.4 µM] | 
CC(=O)Nc1ccc(C(=O)NNC(=O)CCc2ccccc2)cc1 | -11.5% | 
CN1CCN(c2ncncc2-c2ccccc2Cl)CC1 | -30.3% | 
Nc1nc(NCc2ccccc2)nc(Nc2cccc(F)c2)c1[N+](=O)[O-] | -3.88% | 
C=CCn1c(SCC)nc2sc3c(c2c1=O)CCc1ccccc1-3 |  | 8.91 µM (active)
Cc1nnc(NS(=O)(=O)c2ccc(N)cc2)s1 | 23.1% [at 25.6 µM] | 
CCNc1ncc2nc(-c3cn(C)c4ccccc34)c(=O)n(-c3ccccc3)c2n1 | -27.1% | 
CNc1nc(-c2ccccc2CN(C)C)nc2ccccc12 | -18.6% | 
O=C(Nc1cccn(Cc2ccc(F)cc2)c1=O)NC1CCCCC1 |  | 10 µM (active)
COC(Cn1c(C)c(C(C)=O)c(C(C)=O)c1C)OC | 2.91% | 
CCOC(=O)c1c(NC(=O)c2ccc(N3CCOCC3)c([N+](=O)[O-])c2)sc(C)c1C | 2.69% | 
CC(C)(C)N(NC(=O)Nc1ccccc1)C(=O)c1ccccc1Cl |  | 11.2 µM (active)
Cc1cccc(NC(=O)CC2Nc3cccc4cccc(c34)NC2=O)c1 (stereo not drawn) |  | 2.24 µM (active)
